# MARV entry inh: qHTS for inhibitors of binding or entry into cells for Marburg Virus; AID 540276, 2011; Potency, µM (top dose mostly 37.8 µM), for the others: at the top dose activity change, negative = inhibition, hits mostly inhibitors; Marburg virus pseudotyped entry inhibition, cell reporter; 300,000 tested, 1.8% active; calls by dose curve; tested in HEK293 cells
# LASV entry inh: qHTS for Inhibitors of binding or entry into cells for Lassa Virus; Potency, µM (highest dose often 37.9 µM), for inactives: top-dose activity change, negative = inhibition, usual class: inhibitors; 300,000 tested, 1.2% active; Lassa virus pseudotype entry inhibition, cell reporter; AID 540256, 2011; calls by dose curve; tested in HEK293 cells; further: nearly all actives have a fitted effect of over 50% in size
# Vaccinia mCherry: qHTS for Stage-Specific Inhibitors of Vaccinia Orthopoxvirus: mCherry Reporter Primary qHTS. AID 720579, 2013. Potency, µM (doses to about 36.5 µM), inactives show top-dose activity change, negative = inhibition, most hits filed as inhibitors. Vaccinia virus mCherry reporter infection, fluorescence. 310,000 tested, 0.63% active; calls by dose curve; tested in A549 cells; further: nearly all actives have a fitted effect of over 35% in size
# VACV Venus inh: qHTS for Stage-Specific Inhibitors of Vaccinia Orthopoxvirus: Venus Reporter Primary qHTS; AID 720580, 2013; 330,000 tested, 0.46% active; Potency, µM (top dose mostly 36.5 µM), for the others: at the top dose activity change, negative = inhibition, most hits filed as inhibitors; Vaccinia virus Venus reporter expression, fluorescence; calls by dose curve; tested in A549 cells; further: nearly all actives have a fitted effect of over 30% in size
# HCV inhibitor: qHTS Assay for Inhibitors of Hepatitis C Virus (HCV); Potency, µM (series often up to 41.8 µM), for the others: at the highest dose activity change, negative = inhibition, actives largely listed as inhibitors; Huh7.5.1 HCVcc-Cre infection, luciferase reporter, 44 h; 340,000 tested, 3.4% active; active means well fitted inhibition curve with a large enough effect; inconclusive means small, poorly fitted or top-dose-only effect, or another doubt; inactive means no such curve, though single readings can be large or run the other way
#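 Infectious HCVcc-Cre (~0.5 moi) was added to cells just after compound, with cells seeded 4 h earlier at 1,000 per well. Luciferase activity after 44 h culture reported infection; substrate was incubated 15 min at room temperature before reading.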
# An asterisk follows results filed as active; i = inactive; ? = inconclusive; . = no result given; [ ] = another dose, or the depositor's remark. Rows were chosen to be rich in hits. Some 4.6% of all compounds tested hit in one or more screens of this group. On the % scale 0 is the no-effect control and ±100 the full control effect; potency means the concentration at half of the fitted maximal effect.
SMILES,MARV entry inh,LASV entry inh,Vaccinia mCherry,VACV Venus inh,HCV inhibitor
COc1ccc(S(=O)(=O)N2CCOC2CNC(=O)C(=O)NCCc2c[nH]c3ccccc23)cc1C (configuration not stated),?,?,?,?,11.2µM*
CCOC(=O)CNC(=O)CSc1ncnc2c1cnn2-c1ccc(OC)cc1,11.2µM*,?,.,-22.8%,-4.0%
CC(=O)Nc1ccc(C(=O)COC(=O)C2CC2C)c(F)c1 (configuration not stated),?,-8.7%,-25.7%,-8.5%,12.6µM*
Cc1ccccc1-c1cccc(CN2CCc3nnc(C(NS(C)(=O)=O)C(C)C)n3CC2)c1 (configuration not stated),.,.,-5.4%,-5.2%,.
CCOC(=O)Nc1c(C(=O)OC)[nH]c2cc(OC)ccc12,?,?,?,-16.9%,25.1µM*
COc1ccc(CNC(=O)c2ccc3c(c2)N(Cc2c(F)cccc2Cl)C(=O)CS3)cc1,11.2µM*,?,-18.5%,-14.1%,.
COc1ccc2[nH]c3c(N4CC(C)OC(C)C4)ncnc3c2c1 (configuration not stated),-29.3%,10.5%,.,.,-21.7%
COc1ccc(-c2csc(NC(=O)c3ccoc3C)n2)cc1,-5.0%[46.1 µM],?,i,-3.6%,11.2µM*
C/C(=N\Nc1cc(C)nc(NCc2ccccc2)n1)c1cccc([N+](=O)[O-])c1,.,.,.,.,2µM*
CCCOCc1ccc(O)c2ncccc12,?,?,?,?,5.62µM*
CCOC(=O)c1c(C)[nH]c(C(=O)CSc2ccccc2)c1C,?,17.8µM*,.,-29.0%,?
Cc1oc2c(c1C(=O)c1ccc(Cl)cc1)C(=O)C(=O)c1ccccc1-2,-22.1%,-26.9%,-4.7%,0.0%,10µM*
CCCCOc1ccc(S(=O)(=O)Nc2ccc(NC(C)=O)cc2)cc1,-15.8%,-20.4%,.,.,8.91µM*
CC(C)N(C(=O)[C@H]1CC(CC(=O)NCCCN(C)C)C(=O)N2CCc3c([nH]c4ccccc34)[C@]12C)C(C)C (some centres not stated),.,.,-0.5%,-17.3%,-12.8%
O=C(NC1CCN(Cc2ccccc2)CC1)c1cccc(NS(=O)(=O)c2ccc(Br)cc2)c1,.,.,.,.,11.2µM*
NS(=O)(=O)c1ccc(NC(=S)Nc2ccc(S(=O)(=O)N3CCCC3)cc2)cc1,1.0%[46.1 µM],-9.3%[46.1 µM],-12.6%,-4.0%,9.3%
CN(C)C(CNC(=O)c1ccc(Cl)c(S(=O)(=O)N2CCCCCC2)c1)c1ccccc1 (configuration not stated),.,.,.,.,6.31µM*
Cc1ccc(S(=O)(=O)N(Cc2ccccc2)c2ccccc2C(=O)N2CCCCC2)cc1,10µM*,?,?,-13.3%,?
Cc1cc(=O)c2c(O)c3c(O)cc(O)c4c5c(O)cc(O)c6c(O)c7c(=O)cc(C)c8c1c2c(c34)c(c65)c78,.,.,6.5%,-0.9%,.
CCOC(=O)CNC(=O)CSc1ncnc2c1cnn2-c1ccc(C)cc1,?,?,4.4%,9.3%,17.0%
On1onc2c3cc(-c4ccccc4)nc3ccc21,?,?,3.16µM*,?,2.24µM*
Clc1ccc(OCCCN2CCCCC2)c(Br)c1,14.6µM*,?,-12.8%,-12.3%,?
Cc1ccc(-c2csc(N3CCC(NS(=O)(=O)c4ccc5c(c4)OCCO5)CC3)n2)cc1,?,?,?,8.91µM*,10µM*
O=C(Cn1nc(N2CCN(c3ccccc3)CC2)ccc1=O)NCc1ccccc1F,.,-6.7%[46.1 µM],-9.2%,-10.3%,.
CC(c1nnc(Sc2nnnn2-c2ccccc2)n1-c1ccc(F)cc1)N(C)C (configuration not stated),5.2%,5.3%,12.6µM*,?,-2.9%
SMILES,MARV entry inh,LASV entry inh,Vaccinia mCherry,VACV Venus inh,HCV inhibitor
NC(=S)N/N=C/c1coc2c(ccc3ccccc32)c1=O,-2.0%,1.0%,-17.7%,-4.7%,3.6%
COc1ccc(OC)c(Nc2ncnc3ccccc23)c1,?,12.3%,-8.2%,-14.2%,?
C[C@H]1CC[C@H]2C(=O)O[C@H](CO)CN2[C@@H]1c1ccc(Br)cc1,-20.5%[14.2 µM],.,.,.,.
COc1ccc(CC2C(=O)NC(C)C(=O)N(C)C3C(=O)N(C)C(Cc4ccc(O)c(c4)Oc4ccc(cc4)C3O)C(=O)NC(C)C(=O)NC(C)C(=O)N2C)cc1 (configuration not stated),?,?,0.316µM*,0.0891µM*,?
Cc1ccccc1C(=O)NNC(=S)NC(=O)c1ccc(Cl)cc1Cl,?,-3.3%,-29.3%,?,0.562µM*
CC1CCN(c2ccc(NC(=O)c3ccc([N+](=O)[O-])o3)cc2)CC1,?,?,11.2µM*,10µM*,?
CCCC1OC2C[C@@H]3[C@H]4CCC5=CC(=O)C=C[C@]5(C)[C@H]4C(O)C[C@]3(C)[C@]2(C(=O)CO)O1 (some centres not stated),.,.,-25.7%,-28.1%,.
COc1ccc(NC(=O)C(=O)NCCc2sc(-c3ccc(Cl)cc3)nc2C)cc1,.,12.5%[46.1 µM],22.6%,2.7%,.
CCN(CC)C(=O)[C@H]1CC(CC(=O)NCc2cccc(C(F)(F)F)c2)C(=O)N2CCc3c([nH]c4ccc(OC)cc34)[C@]12C (some centres not stated),1.6%,.,10µM*,?,?
O=C(NC(=S)NNC(=O)c1ccc(Cl)cc1Cl)c1cccnc1,?,15.4%,-19.7%,-13.8%,14.1%
COc1ccc2sc(-c3ccccc3OC)c(-c3ccc(OCCN4CCOCC4)cc3)c2c1,.,.,i,?,?
COc1ccc(Nc2nc(N3CCN(S(C)(=O)=O)CC3)nc3ccccc23)c(OC)c1,-23.3%[46.1 µM],-27.9%[46.1 µM],-6.2%,-16.3%,-14.0%
N#CN=c1snc(-c2ccccc2Cl)n1-c1ccccc1Cl,.,.,11.2µM*,?,.
C=CCC1(CC=C)CCCN1C(=O)c1cc(COc2cccc(C(F)(F)F)c2)on1,10µM*,?,-1.3%,-14.5%,.
C[C@@H](NC(=O)c1nc[nH]c1C(=O)NCCCCCNC(=O)OC(C)(C)C)c1ccccc1,.,.,-6.9%,?,?
O=C(CSc1ncnc2ccccc12)Nc1cc(S(=O)(=O)N2CCCCC2)ccc1Cl,?,?,?,?,10µM*
CN(C)CCC(C(=O)c1ccccc1)c1ccccn1 (configuration not stated),?,?,-13.9%,-11.8%,-8.8%
CCc1ccc(CNCc2c(C(=O)O)c(C)n(Cc3c(F)cccc3Cl)c2C)cc1,?,?,-10.3%,-7.2%,.
Nc1ccccc1/C=C/c1ccnc2ccccc12,.,.,-29.4%,?,.
C[C@@H](NC(=O)c1[nH]cnc1C(=O)Nc1ccon1)c1ccccc1,.,.,-18.1%,?,-3.7%
O=C(O)c1cc([N+](=O)[O-])ccc1N1CCCCC1,-0.3%,10.5%,-18.6%,-14.1%,3.0%
